Active and inactive are the calls of the source. Unless noted, how the calls were made is not given here.
What was measured:
[1] = HepG2 liver cancer cell viability effects, profiling panel, resazurin fluorescence, 24 h, PK04 Diversity Set (AID 1172); conditions: higher = more signal
[2] = basal S. cerevisiae growth modulation, no modifier, primary screen, OD600, strain BY4716, 24 h, basal condition (AID 1173); conditions: OD600, 24 h, higher = more signal, called active from +8 up or from −8 down
[3] = MM1S myeloma cell viability, profiling panel, resazurin fluorescence, basal, 24 h, PK04 Diversity Set (AID 1174); conditions: higher = more signal, called active from +8 up or from −8 down;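 further: MM1S multiple myeloma cell line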
[4] = target: Dihydroorotate dehydrogenase (quinone), mitochondrial (Plasmodium falciparum (isolate 3D7)) (UniProt Q08210); assay: PfDHODH enzyme inhibitors, primary screen, biochemical, C-terminal His tag, absorbance 600 nm (AID 1175); conditions: DCIP absorbance 600 nm, higher = more signal, called active from +8 up or from −8 down;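 further: recombinant parasite enzyme with a five histidine tag at its C terminus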
[5] = P. aeruginosa biofilm formation inhibitors, primary screen, strain PAO1, LB-PBS medium, absorbance 600 nm (AID 1176); conditions: P. aeruginosa PAO1 growth/biofilm, A600, 12 h; higher = more signal
[6] = S. cerevisiae RM11-1a growth modifiers, primary screen, strain RM11-1a, OD600, basal, 24 h (AID 1177); conditions: OD600, 24 h, higher = more signal, called active from +8 up or from −8 down;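 further: cultures grown under basal conditions with no added stressor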
[7] = E. coli acrAB mutant growth effects, primary screen, E. coli filamentation inducers, strain DRC39, OD650, 24 h (AID 1178); conditions: higher = more signal, called active from +8 up or from −8 down;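 further: growth measured as culture turbidity by optical density at 650 nm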
[8] = E. coli acrAB mutant growth effects, primary screen, E. coli filamentation inducers, strain DRC39, OD650, 48 h (AID 1179);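 further: screen aims at cell division blockers that make cells filament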; conditions: E. coli DRC39 delta-acrAB growth, higher = more signal, called active from +8 up or from −8 down
[9] = RPMI8226 myeloma cell viability, profiling panel, resazurin fluorescence, basal, 24 h, PK04 Diversity Set (AID 1180); conditions: higher = more signal;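 further: RPMI8826 multiple myeloma cell line at 5000 cells per well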
[10] = target: E3 ubiquitin-protein ligase XIAP (Homo sapiens) (UniProt P98170); assay: XIAP binders, primary screen, biophysical, small-molecule microarray, fluorescence 635 nm (AID 1181); conditions: small-molecule microarray binding, higher = more signal;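 further: score merges 667 nm emission and signal to noise over triplicate slides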
[11] = system: XIP peptide (Xip251-270) binding; assay: small-molecule binders of XIP peptide, primary screen, biochemical, small-molecule microarray, fluorescence 635/667 nm, 0.1 µg/mL protein (AID 1182); conditions: fluorescent protein binding, 635 nm, higher = more signal, called active from +8 up or from −8 down
XIP peptide (Xip251-270) = assay: small-molecule binders of XIP peptide, primary screen, biochemical, small-molecule microarray, fluorescence 635/667 nm, 0.5 µg/mL protein (AID 1183); conditions: small-molecule microarray binding, fluorescence 635 nm; higher = more signal
[12] = Plasmodium falciparum growth inhibition, primary screen, strain 3D7, DAPI fluorescence, 100 nL (AID 1184);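 further: parasites grown inside human red blood cells in medium with human serum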; conditions: P. falciparum 3D7 growth, 3 d, higher = more signal
[13] = target: Homeobox protein Hox-A13 (Mus musculus) (UniProt Q62424); assay: inhibitors of HoxA13-DNA binding, primary screen, biochemical, fluorescence polarization, labeled oligonucleotide (AID 1185); conditions: 15 min, higher = more signal, called active from +8 up or from −8 down
[14] = inhibitors of hydroxyurea-induced Chk1 phosphorylation, primary screen, imaging, HeLa, phospho-Chk1 antibody, percent positive cells (AID 1186); conditions: hydroxyurea-induced phospho-Chk1 immunofluorescence imaging, higher = more signal
[15] = inhibitors of hydroxyurea-induced Chk1 phosphorylation, primary screen, imaging, HeLa, phospho-Chk1 nuclear intensity (AID 1187); conditions: hydroxyurea-induced phospho-Chk1 immunofluorescence imaging, higher = more signal

Dihydroorotate dehydrogenase (quinone), mitochondrial (Plasmodium falciparum (isolate 3D7)), sequence (Q08210 whole entry, looked up): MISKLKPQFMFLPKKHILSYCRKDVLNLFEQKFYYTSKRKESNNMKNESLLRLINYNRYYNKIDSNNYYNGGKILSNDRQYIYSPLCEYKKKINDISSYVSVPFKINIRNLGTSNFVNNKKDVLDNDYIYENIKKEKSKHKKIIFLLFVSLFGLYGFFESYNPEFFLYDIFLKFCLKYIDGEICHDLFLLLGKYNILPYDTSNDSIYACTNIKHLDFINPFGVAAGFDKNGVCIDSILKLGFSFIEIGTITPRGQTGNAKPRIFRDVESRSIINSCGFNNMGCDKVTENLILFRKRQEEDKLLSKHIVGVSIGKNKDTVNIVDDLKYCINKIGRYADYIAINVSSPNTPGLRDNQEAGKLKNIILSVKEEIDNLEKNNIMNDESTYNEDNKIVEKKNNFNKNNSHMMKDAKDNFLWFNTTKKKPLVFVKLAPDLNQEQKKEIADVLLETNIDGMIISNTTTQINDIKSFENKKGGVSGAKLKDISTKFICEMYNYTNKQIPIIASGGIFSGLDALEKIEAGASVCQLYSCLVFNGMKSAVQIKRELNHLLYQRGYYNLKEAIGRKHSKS
Homeobox protein Hox-A13 (Mus musculus), sequence (Q62424 whole entry, looked up): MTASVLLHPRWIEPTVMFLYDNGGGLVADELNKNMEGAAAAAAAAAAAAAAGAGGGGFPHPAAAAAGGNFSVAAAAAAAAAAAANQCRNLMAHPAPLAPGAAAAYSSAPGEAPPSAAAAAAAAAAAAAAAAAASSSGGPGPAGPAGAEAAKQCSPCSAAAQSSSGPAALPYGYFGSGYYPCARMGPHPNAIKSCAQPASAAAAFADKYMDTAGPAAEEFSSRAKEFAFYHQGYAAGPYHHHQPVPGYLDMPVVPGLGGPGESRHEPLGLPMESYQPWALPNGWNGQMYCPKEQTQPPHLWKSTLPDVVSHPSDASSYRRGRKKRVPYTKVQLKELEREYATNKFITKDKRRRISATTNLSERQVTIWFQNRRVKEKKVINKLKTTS
E3 ubiquitin-protein ligase XIAP (Homo sapiens), sequence (P98170 whole entry, looked up): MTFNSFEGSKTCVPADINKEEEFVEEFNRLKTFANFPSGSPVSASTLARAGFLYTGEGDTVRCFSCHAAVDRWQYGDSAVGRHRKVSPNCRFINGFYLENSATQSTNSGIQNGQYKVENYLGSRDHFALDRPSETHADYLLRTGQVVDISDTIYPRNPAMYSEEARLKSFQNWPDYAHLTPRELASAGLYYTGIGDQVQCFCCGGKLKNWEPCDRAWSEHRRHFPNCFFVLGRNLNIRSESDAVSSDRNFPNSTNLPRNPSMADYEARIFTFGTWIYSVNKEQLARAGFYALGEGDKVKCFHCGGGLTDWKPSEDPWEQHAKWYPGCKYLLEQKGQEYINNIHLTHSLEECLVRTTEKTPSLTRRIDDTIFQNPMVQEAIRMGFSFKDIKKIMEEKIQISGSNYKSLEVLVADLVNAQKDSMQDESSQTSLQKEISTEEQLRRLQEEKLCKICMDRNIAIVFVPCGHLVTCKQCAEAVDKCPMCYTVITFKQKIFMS

Row | SMILES | z-score [1] | z-score [2] | z-score [3] | composite z-score [4] | z-score [5] | z-score [6] | z-score [7] | z-score [8] | z-score [9] | composite z-score [10] | composite z-score [11] | composite z-score (XIP peptide (Xip251-270)) | z-score [12] | z-score [13] | z-score [14] | z-score [15]
1 | CCCC[C@@H]1C[C@H]1[C@@H](NC(=O)c1cccnc1)c1ccc(Cl)cc1 | 0.562 | -6.77 (inactive) | -0.731 (inactive) | 0.303 (inactive) | -0.0019 (inactive) | -2.78 (inactive) | 0.014 (inactive) | -0.0491 (inactive) | -0.663 | -0.0948 | -1.19 (inactive) | -1.83 | -0.577 | 1.33 (inactive) | -0.308 (inactive) | -0.437 (inactive)
2 | C#CCN(C/C=C/c1ccccc1)[C@H](CO)c1ccccc1 | -0.832 | -16.9 (active) | -1.19 (inactive) | 0.716 (inactive) | -0.128 (inactive) | -1.31 (inactive) | -0.338 (inactive) | -1.7 (inactive) | -1.45 | -0.167 | -0.333 (inactive) | -0.384 | -0.213 | -6.53 (inactive) | -0.209 (inactive) | -0.753 (inactive)
3 | CCCCN1CC=CC23O[C@@H]4/C=C\CCCOC(=O)C4[C@H]2C(=O)N(CCCCCO)[C@@H]3C1=O (stereo partly drawn) | 0.641 | -0.287 (inactive) | 0.451 (inactive) | -0.757 (inactive) | 1.02 (inactive) | -1.06 (inactive) | 0.0497 (inactive) | -0.15 (inactive) | 0.313 | 0.161 | -0.359 (inactive) | 0.41 | 1.34 | -4.13 (inactive) | 1.19 (inactive) | 0.831 (inactive)
4 | CCOC(=O)C1=C[C@@H](C(C)C)N(S(=O)(=O)c2ccc(C)cc2)[C@H]1c1ccccc1F | -0.298 | 0.81 (inactive) | -0.328 (inactive) | -0.471 (inactive) | 0.133 (inactive) | 0.411 (inactive) | -0.77 (inactive) | 0.0503 (inactive) | -0.807 | -0.139 | 1.01 (inactive) | 0.489 | -0.864 | -1.17 (inactive) | 0.503 (inactive) | 0.969 (inactive)
5 | NC(=O)[C@@H]1[C@H]2C(=O)O[C@H](c3ccccc3)[C@H](c3ccccc3)N2[C@H](c2ccc(O)cc2)[C@@]12C(=O)Nc1ccc(C#CC3=CCCCC3)cc12 | -0.712 | 0.761 (inactive) | -7.46 (inactive) | 1.68 (inactive) | 0.802 (inactive) | 2.07 (inactive) | -0.488 (inactive) | -0.705 (inactive) | -6.39 | -0.0696 | 0.799 (inactive) | 0.619 | -0.303 | -0.487 (inactive) | 0.0025 (inactive) | 0.518 (inactive)
6 | C=CCC(OC(C)=O)[C@@H]1[C@@H](N(Cc2ccc(-c3cccc(C(F)(F)F)c3)o2)C(=O)Cc2ccc(OC)cc2)c2cc(OCCCO)ccc2N1C(=O)c1ccc2ccccc2c1 (stereo partly drawn) | -0.29 | -1.44 (inactive) | 0.598 (inactive) | 0.165 (inactive) | -0.841 (inactive) | 0.0979 (inactive) | 0.751 (inactive) | 0.489 (inactive) | 0.187 | 0.144 | 0.397 (inactive) | 0.0642 | -2.16 | -2.43 (inactive) | 0.171 (inactive) | 0.284 (inactive)
7 | COc1ccc(C(O)C2C=CC3C(=O)N(C)C(=O)C3N2N(c2ccccc2)c2ccccc2)c2ccccc12 (stereo not drawn) | -1 | 0.618 (inactive) | -1.57 (inactive) | 0.231 (inactive) | 0.447 (inactive) | 0.588 (inactive) | -0.546 (inactive) | -0.225 (inactive) | -1.14 | 0.239 | 0.742 (inactive) | 0.763 | 0.889 | -2.84 (inactive) | 0.436 (inactive) | 0.15 (inactive)
8 | COC(=O)[C@@]1(Cc2ccc(OC)cc2)[C@H]2c3cc(C(=O)N4CCCC4)n(Cc4nc5ccccc5[nH]4)c3C[C@H]2CN1C(=O)c1ccccc1 | 0.0719 | 1.36 (inactive) | -1.79 (inactive) | 0.98 (inactive) | -0.222 (inactive) | 0.736 (inactive) | -0.0181 (inactive) | -0.104 (inactive) | -1.2 | 0.62 | 1.01 (inactive) | 0.636 | -1.22 | -2.23 (inactive) | 0.732 (inactive) | 0.409 (inactive)
9 | CCC(CC)C(O)C1C=CC2C(=O)N(c3ccccc3)C(=O)C2N1Nc1ccccc1 (stereo not drawn) | 1.48 | -1.61 (inactive) | 0.33 (inactive) | 0.246 (inactive) | 2.07 (inactive) | -0.166 (inactive) | 0.55 (inactive) | 0.503 (inactive) | 0.0861 | 0.212 | 0.285 (inactive) | 0.816 | 0.0789 | -3.76 (inactive) | 0.263 (inactive) | 0.0193 (inactive)
10 | [N-]=[N+]=Nc1ccccc1C[C@@]1(C(=O)N2CCCCC2)N=C(c2ccc(OCCCO)cc2)O[C@@H]1c1ccccc1 | 1.9 | -2.84 (inactive) | -0.351 (inactive) | 0.496 (inactive) | 3.16 (inactive) | 0.076 (inactive) | 1.38 (inactive) | 0.887 (inactive) | -0.0538 | -0.236 | -0.0034 (inactive) | 0.727 | -2.19 | -5.04 (inactive) | -0.878 (inactive) | -0.654 (inactive)
11 | COc1cc(OC)c(C(O)C2C=CC3C(=O)NC(=O)C3N2Nc2ccccn2)cc1Br (stereo not drawn) | -0.455 | -0.991 (inactive) | -0.597 (inactive) | 0.412 (inactive) | 1.19 (inactive) | 0.666 (inactive) | -0.0857 (inactive) | -0.512 (inactive) | -0.195 | -0.0525 | 0.654 (inactive) | 0.448 | 0.776 | -1.28 (inactive) | -0.143 (inactive) | -0.266 (inactive)
12 | C[N+](C)(C)CCCC[C@@H]1NC(=O)[C@H]2C[C@@H](C(=O)NCCCCCCNC(=O)CS)[C@@H](c3ccc(O)cc3)N2C1=O | -0.935 | 0.123 (inactive) | -0.476 (inactive) | 0.0966 (inactive) | -0.0059 (inactive) | -0.0807 (inactive) | 0.0109 (inactive) | -0.643 (inactive) | -0.862 | -0.0272 | 0.945 (inactive) | -0.502 | 0.0331 | -2.68 (inactive) | -0.888 (inactive) | -0.233 (inactive)
13 | O=C1[C@H]2C=C(I)[C@H](C[C@@H]2OCCCCO)[C@@]12CO2 | 0.187 | -1.19 (inactive) | -0.536 (inactive) | -0.543 (inactive) | 0.13 (inactive) | -0.192 (inactive) | -0.682 (inactive) | -0.405 (inactive) | -0.304 | -0.0448 | -0.294 (inactive) | -0.425 | 1.1 | -1.94 (inactive) | 0.239 (inactive) | -0.203 (inactive)
14 | CC(C)C(=C=CC[C@H](O)c1ccc(CO)o1)CCO | -0.0202 | -1.56 (inactive) | -0.159 (inactive) | -2.12 (inactive) | 0.0356 (inactive) | -0.132 (inactive) | -0.706 (inactive) | -0.741 (inactive) | 0.152 | 0.102 | 0.352 (inactive) | 0.792 | 1.27 | -4.02 (inactive) | -0.301 (inactive) | -0.0779 (inactive)
15 | C=CCNC(=O)[C@@H]1[C@H]2C(=O)O[C@H](c3ccccc3)[C@H](c3ccccc3)N2[C@H](c2ccc(OCCO)cc2)[C@@]12C(=O)N(C(=O)OCCOC)c1ccc(C#CCNC(N)=O)cc12 | -1.09 | 1.04 (inactive) | -0.58 (inactive) | -0.132 (inactive) | 0.958 (inactive) | 2.78 (inactive) | 0.589 (inactive) | 0.0924 (inactive) | 0.853 | -0.16 | -0.121 (inactive) | 0.842 | -1.29 | -1.4 (inactive) | 0.111 (inactive) | 0.487 (inactive)
16 | COc1ccccc1CN1C(=O)c2ccccc2[C@@]2(Cc3ccccc3N(CCCN(C)C)C2=O)[C@@H]1c1ccc(CO)cc1 | -0.434 | 0.259 (inactive) | 1.17 (inactive) | -19.5 (active) | 0.282 (inactive) | -0.746 (inactive) | 1.28 (inactive) | 0.468 (inactive) | 0.723 | -0.113 | 0.0228 (inactive) | 0.216 | -1.3 | 1.78 (inactive) | -0.481 (inactive) | -0.454 (inactive)
17 | CCOc1cc(C(O)C2C=CC3C(=O)N(c4ccccc4)C(=O)C3N2Nc2ccc(C(C)C)cc2)ccc1O (stereo not drawn) | -1.14 | -1.16 (inactive) | -0.988 (inactive) | 1.15 (inactive) | 0.779 (inactive) | 1.68 (inactive) | -0.361 (inactive) | -1.34 (inactive) | -1.3 | 0.0891 | 0.429 (inactive) | 0.828 | -0.85 | -4.72 (inactive) | 0.415 (inactive) | 0.241 (inactive)
18 | COc1ccc([Si](C)(C)[C@@H]2[C@@H](CCn3cc([C@H](O)c4ccccc4)nn3)O[C@]3(C(=O)N(Cc4cccc(N5CCC5=O)c4)c4ccccc43)[C@H]2C)cc1 | 0.736 | -0.0294 (inactive) | -0.939 (inactive) | 0.219 (inactive) | 2.05 (inactive) | 1.01 (inactive) | 0.603 (inactive) | 0.127 (inactive) | 0.123 | 0.0345 | 0.863 (inactive) | 0.46 | -2.48 | -2.8 (inactive) | -0.529 (inactive) | -0.414 (inactive)

Source: PubChem BioAssay
